In experiment [1] the test system is XIP peptide (Xip251-270) binding. As to the kind of experiment: XIP fragment 251-270 binding compounds – biochemical, small-molecule microarray, fluorescence 635/667 nm, 0.1 µg/mL protein, primary screen (AID 1182). As to conditions: fluorescent protein binding, 635 nm, higher = more signal, called active from +8 up or from −8 down.
The next experiment deals with XIP peptide (Xip251-270). Description: compounds binding XIP fragment 251-270 – biochemical, small-molecule microarray, fluorescence 635/667 nm, 0.5 µg/mL protein, primary screen (AID 1183). As to conditions: fluorescence 635 nm, higher = more signal.
Experiment [2] can be described thus: blood-stage malaria parasite viability loss – strain 3D7, DAPI fluorescence, 100 nL, primary screen (AID 1184).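 Also: parasites grown inside human red blood cells in medium with human serum.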 The note with it: P. falciparum 3D7 growth, 3 d, higher = more signal.
In experiment [3] the target is Homeobox protein Hox-A13 (Mus musculus) (UniProt Q62424). As to the kind of experiment: disruptors of Hoxa13 oligonucleotide interaction – biochemical, fluorescence polarization, labeled oligonucleotide, primary screen (AID 1185). As to conditions: Hoxa13:DNA binding, 15 min, higher = more signal, called active from +8 up or from −8 down. (In general: Fluorescence polarisation rises when a labelled molecule tumbles more slowly, as on binding a larger partner.)

The nature of experiment [4]: blockers of DNA damage checkpoint Chk1 activation – imaging, HeLa, hydroxyurea, phospho-Chk1 antibody, percent positive cells, primary screen (AID 1186). As to conditions: hydroxyurea-induced phospho-Chk1 immunofluorescence imaging, higher = more signal.
Experiment [5] in a line: blockers of DNA damage checkpoint Chk1 activation – imaging, HeLa, hydroxyurea, phospho-Chk1 nuclear intensity, primary screen (AID 1187). The note with it: hydroxyurea-induced phospho-Chk1 immunofluorescence imaging, higher = more signal.

Active and inactive are the calls of the source. Unless noted, no rule for the calls is given here.

Chain of Homeobox protein Hox-A13 (Mus musculus) (Q62424 whole entry, looked up): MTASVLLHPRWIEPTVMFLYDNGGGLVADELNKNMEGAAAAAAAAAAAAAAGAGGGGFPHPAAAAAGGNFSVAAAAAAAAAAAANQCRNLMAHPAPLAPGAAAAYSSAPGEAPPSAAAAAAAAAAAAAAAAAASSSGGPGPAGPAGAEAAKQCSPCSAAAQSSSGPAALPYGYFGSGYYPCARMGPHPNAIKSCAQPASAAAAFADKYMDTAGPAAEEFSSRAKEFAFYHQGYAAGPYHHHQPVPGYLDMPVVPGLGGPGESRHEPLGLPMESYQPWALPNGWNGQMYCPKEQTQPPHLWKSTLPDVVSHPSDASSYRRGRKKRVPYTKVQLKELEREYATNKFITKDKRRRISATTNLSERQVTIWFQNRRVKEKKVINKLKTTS

Take `COC(=O)[C@]1(Cc2ccccc2N=[N+]=[N-])N=C(c2ccc(OCCCO)cc2)O[C@@H]1c1ccccc1N=[N+]=[N-]`: the composite z-score in experiment [1] was 0.404 (inactive); in the experiment on XIP peptide (Xip251-270), 0.614. For the same compound, the z-score is -2.09 in experiment [2], -2.31 (inactive) in experiment [3], -0.53 (inactive) in experiment [4] and -0.923 (inactive) in experiment [5].

`[N-]=[N+]=NCc1ccccc1C[C@]1(C(=O)NCCN2CCOCC2)N=C(c2ccc(OCCCO)cc2)O[C@H]1c1ccccc1N=[N+]=[N-]`: the composite z-score was 0.281 (inactive) in experiment [1] and 0.614 in the experiment with XIP peptide (Xip251-270). In addition, the z-score was -2.1 in experiment [2], -1.02 (inactive) in experiment [3], -0.2 (inactive) in experiment [4] and 0.0241 (inactive) in experiment [5].

As to `CN(C)C(=O)[C@@]1(CCC(=O)OC(C)(C)C)N=C(c2ccc(OCCCO)cc2)O[C@H]1c1ccccc1`, the values for the composite z-score (in experiment [1]; with XIP peptide (Xip251-270)) were 0.373 (inactive) and 0.909, respectively. Besides, the z-score was -1.8 in experiment [2], -5.79 (inactive) in experiment [3], 0.196 (inactive) in experiment [4] and 0.0613 (inactive) in experiment [5].

Take `Cc1ccc([C@H]2[C@H](C(=O)O)[C@H](Sc3ccccc3)[C@@H](C(C)C)N2S(=O)(=O)c2ccc(C)cc2)cc1`: the composite z-score in experiment [1] was 2.49 (inactive); in the experiment with XIP peptide (Xip251-270) it was 0.787. Besides, the z-score in experiment [2] was -0.619; in experiment [3], -6 (inactive); in experiment [4] it was 0.237 (inactive); in experiment [5] it was -0.0069 (inactive).

For the compound `C[N+](C)(C)CCCCCCNC(=O)[C@H]1C[C@H]2C(=O)N3CCC[C@H]3C(=O)N2[C@H]1c1ccc(O)cc1`, the composite z-score in experiment [1] was 1.07 (inactive); in the experiment on XIP peptide (Xip251-270), 0.276. For the same compound, the z-score is -1.03 in experiment [2], 0.0641 (inactive) in experiment [3], -0.428 (inactive) in experiment [4] and -0.356 (inactive) in experiment [5].

On to `COCCCNC(=O)[C@@]1(c2ccc([N+](=O)[O-])cc2)CC(=O)N(CC23CC4CC(CC(C4)C2)C3)[C@@H]1c1ccc(CO)cc1`, for which the composite z-score was 0.0335 (inactive) in experiment [1] and 0.697 in the experiment on XIP peptide (Xip251-270). In addition, the z-score was -0.0493 in experiment [2], -5.17 (inactive) in experiment [3], -0.687 (inactive) in experiment [4] and -0.404 (inactive) in experiment [5].

`CC(C)c1ccc(NN2C(C(O)c3ccc(N(C)C)cc3)C=CC3C(=O)N(c4ccccc4)C(=O)C32)cc1` (configuration not stated): the composite z-score was -0.0313 (inactive) in experiment [1] and 0.618 in the experiment with XIP peptide (Xip251-270). The z-score in experiment [2] was -0.286; in experiment [3], -2.2 (inactive); in experiment [4] it was 0.148 (inactive); in experiment [5], -0.072 (inactive).

As to `CC(C)C(=C=CC[C@@H](O)c1ccccc1OCCO)C[C@@H](O)c1ccccn1`, the values for the composite z-score (in experiment [1]; with XIP peptide (Xip251-270)) were 2.26 (inactive) and 0.499, respectively. The z-score is -1.35 in experiment [2], -4.89 (inactive) in experiment [3], 0.0231 (inactive) in experiment [4] and 0.215 (inactive) in experiment [5].

As for `[N-]=[N+]=Nc1ccccc1[C@@H]1OC(c2ccc(OCCCO)cc2)=N[C@]1(CCS(=O)(=O)c1ccccc1)C(=O)N1CCOCC1`, the composite z-score in experiment [1] was 1.12 (inactive); with XIP peptide (Xip251-270), 0.731. Besides, the z-score was -2.09 in experiment [2], -1.96 (inactive) in experiment [3], 0.0445 (inactive) in experiment [4] and 0.143 (inactive) in experiment [5].

For `CC(C)(C)OC(=O)CC[C@@]1(C(=O)NCCN2CCOCC2)N=C(c2ccc(OCCCO)cc2)O[C@@H]1c1ccccc1`, the composite z-score in experiment [1] was 1.38 (inactive); with XIP peptide (Xip251-270), 0.825. Also, the z-score in experiment [2] is 0.248; in experiment [3], -4.84 (inactive); in experiment [4], -0.396 (inactive); in experiment [5], -0.395 (inactive).

For `O=C1C[C@]2(c3ccc([N+](=O)[O-])cc3)C(=O)N(CC(F)(F)F)c3cc(CO)ccc3[C@H]2N1CC12CC3CC(CC(C3)C1)C2`, the composite z-score is 0.2 (inactive) in experiment [1] and 0.822 with XIP peptide (Xip251-270). Also, the z-score is 0.0278 in experiment [2], 0.2 (inactive) in experiment [3], -0.151 (inactive) in experiment [4] and -0.382 (inactive) in experiment [5].

As to `COc1ccc(C(O)C2C=CC3C(=O)N(C)C(=O)C3N2Nc2ccccc2)cc1OCc1ccccc1` (configuration not stated), the values for the composite z-score (in experiment [1]; with XIP peptide (Xip251-270)) were 0.492 (inactive) and 0.879, respectively. The z-score in experiment [2] was 0.039; in experiment [3], -4.69 (inactive); in experiment [4], 0.593 (inactive); in experiment [5] it was 0.344 (inactive).

As to `CC(C)c1ccc(NN2C(C(O)c3c(F)cccc3Cl)C=CC3C(=O)N(c4ccccc4)C(=O)C32)cc1` (configuration not stated), the composite z-score in experiment [1] was 0.38 (inactive); with XIP peptide (Xip251-270), 0.748. The z-score in experiment [2] is -0.668; in experiment [3], -1.64 (inactive); in experiment [4] it was 0.561 (inactive); in experiment [5] it was 0.539 (inactive).

In the case of `CCCCC=C[C@@H](NC(=O)c1ccc(C(=O)OC)cc1)c1ccccc1`, the values for the composite z-score (in experiment [1]; with XIP peptide (Xip251-270)) were 2.97 (inactive) and 0.0677, respectively. Moreover, the z-score in experiment [2] was -1.38; in experiment [3], -4.21 (inactive); in experiment [4] it was 0.492 (inactive); in experiment [5] it was 0.256 (inactive).

With `CC(C)c1ccc(NN2C(C(O)c3cccc(O)c3)C=CC3C(=O)N(c4ccccc4)C(=O)C32)cc1` (configuration not stated), the composite z-score in experiment [1] is 0.305 (inactive); with XIP peptide (Xip251-270), 0.668. Besides, the z-score in experiment [2] is -0.0362; in experiment [3], -4.3 (inactive); in experiment [4] it was 0.999 (inactive); in experiment [5], 0.88 (inactive).

Turning to `Cc1ccc(S[C@]2(C(=O)NC3CC3)CC(=O)N(Cc3ccccc3)[C@@H]2c2ccc(CO)cc2)cc1`, the composite z-score in experiment [1] was 0.795 (inactive); in the experiment on XIP peptide (Xip251-270) it was 0.327. Besides, the z-score in experiment [2] is -0.308; in experiment [3], -2.47 (inactive); in experiment [4] it was 0.0616 (inactive); in experiment [5], 0.0892 (inactive).

Regarding `CN(C)CCCCNC(=O)[C@H]1C[C@H]2C(=O)N[C@@H](Cc3ccccc3)C(=O)N2[C@H]1c1ccc(O)cc1`, the composite z-score was 0.508 (inactive) in experiment [1] and 0.0009 with XIP peptide (Xip251-270). The z-score in experiment [2] is -1.16; in experiment [3], -0.0255 (inactive); in experiment [4] it was -0.0685 (inactive); in experiment [5], -0.195 (inactive).

Regarding `O=C1O[C@@H](c2ccccc2)[C@@H](c2ccccc2)N2[C@@H](c3ccc(O)cc3)[C@]3(C(=O)Nc4ccc(C#CC5=CCCCC5)cc43)[C@@H](C(=O)O)[C@H]12`, the composite z-score was 1.53 (inactive) in experiment [1] and 0.327 in the experiment on XIP peptide (Xip251-270). Besides, the z-score was 0.202 in experiment [2], -5.46 (inactive) in experiment [3], -0.0372 (inactive) in experiment [4] and 0.277 (inactive) in experiment [5].

Regarding `O=C1OCC=C[C@H]2OC34C=CCN(c5ccc(Cl)cc5)C(=O)[C@H]3N(CCCCCCO)C(=O)[C@@H]4[C@@H]12` (some centres not stated), the composite z-score in experiment [1] was -0.513 (inactive); in the experiment on XIP peptide (Xip251-270), -1.03. Moreover, the z-score is -0.358 in experiment [2], -4.21 (inactive) in experiment [3], -0.181 (inactive) in experiment [4] and -0.0007 (inactive) in experiment [5].

In the case of `O=C1O[C@H](c2ccccc2)[C@H](c2ccccc2)N2[C@H]1[C@@H](C(=O)N1CCN(c3ncccn3)CC1)[C@]1(C(=O)Nc3ccccc31)[C@H]2c1ccc(OCCO)cc1`, the composite z-score in experiment [1] is -0.161 (inactive); in the experiment with XIP peptide (Xip251-270), 0.219. The z-score was -2.39 in experiment [2], 2.46 (inactive) in experiment [3], -0.54 (inactive) in experiment [4] and -1.1 (inactive) in experiment [5].

With `COc1ccc(C#Cc2ccc3c(c2)[C@]2(C(=O)N3)[C@H](C(=O)NC[C@H](O)c3ccccc3)[C@H]3C(=O)O[C@H](c4ccccc4)[C@H](c4ccccc4)N3[C@@H]2c2ccc(OCCO)cc2)cc1`, the composite z-score is -0.0969 (inactive) in experiment [1] and 0.715 in the experiment with XIP peptide (Xip251-270). The z-score is -1.06 in experiment [2], -0.878 (inactive) in experiment [3], 0.63 (inactive) in experiment [4] and 0.886 (inactive) in experiment [5].

For `COc1ccc([Si](C)(C)[C@@H]2[C@@H](CC(=O)N3CCC[C@H]3CO)O[C@]3(C(=O)N(C)c4c(Br)cc(C)cc43)[C@H]2C)cc1`, the composite z-score is 0.0849 (inactive) in experiment [1] and 0.507 in the experiment on XIP peptide (Xip251-270). Further, the z-score is -0.949 in experiment [2], -6.11 (inactive) in experiment [3], -0.477 (inactive) in experiment [4] and -0.466 (inactive) in experiment [5].
